Assay [1] deals with HCI11 (cells of an ER-positive luminal breast cancer xenograft). As to the kind of experiment: cell viability (% of vehicle); higher = less cytotoxic. Particulars: 10 µM; 72 h.
For assay [2], the system named is HCI16 (cells of a triple-negative basal-like breast cancer xenograft). The assay is described as above. Particulars: 10 µM; 72 h.
The test system of assay [3] is HCI03 (cells of an ER-positive luminal breast cancer xenograft). Described as above. As to conditions: 10 µM; 72 h.
In assay [4] the test system is HCI13 (cells of an ER-positive luminal breast cancer xenograft). The description is as above. As to conditions: 10 µM; 72 h.
In assay [5] the test system is UCD52 (cells of a triple-negative basal-like breast cancer xenograft). The description is as above. Particulars: 10 µM; 72 h.
The subject of assay [6] is WHIM2 (cells of a triple-negative basal-like breast cancer xenograft). The assay is described as above. As to conditions: 10 µM; 72 h.
Assay [7] deals with WHIM30 (cells of a triple-negative basal-like breast cancer xenograft). Described as above. Particulars: 10 µM; 72 h.
In assay [8] the test system is HCI01 (cells of a triple-negative basal-like breast cancer xenograft). As to the kind of experiment: cell viability of combination (% of vehicle); higher = less cytotoxic. As to conditions: 1 µM; 72 h; partner dose: 10 nM. Here is the method:
(§1)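 PDX cells were treated for 72 h with each drug at 1 µM plus carfilzomib (10 nM; 100 nM for WHIM2). Luciferase viability is expressed as percent of vehicle.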

In assay [9] the test system is UCD52. The assay is described as above. Particulars: 1 µM; 72 h; partner dose: 10 nM. Here is the method:
as §1

Assay [10] concerns HCI09 (cells of a triple-negative luminal androgen receptor type breast cancer xenograft). Briefly: cell viability (% of vehicle); higher = less cytotoxic. Particulars: 10 µM; 72 h.

Structures are written as SMILES. ± gives the standard deviation of the averaged measurements.

Regarding `c1cn2cc(-c3ccc4cn[nH]c4c3)nc(Nc3ccc(N4CCOCC4)cc3)c2n1`, the cell viability in assay [1] was found to be 125; in [2], 86.2.

Turning to `Nc1nc2ccc(OC(F)(F)F)cc2s1` [Riluzole], the cell viability in assay [3] turned out to be 158; in [1], 162; in assay [4], 161 ± 27; in assay [2], 139; in assay [5] it was 175 ± 15; in assay [6], 145 ± 7.3.

Take `CC(=Cc1ccccc1)C=C1SC(=S)N(CC(=O)O)C1=O` [Epalrestat]: the cell viability in assay [3] worked out at 112; in [1], 96.4; in [4], 170 ± 10; in [2], 102; in assay [5] it was 102 ± 11; in [7] it was 134 ± 29.

Consider `CC(C=CC1=C(C)CCCC1(C)C)=CC=CC(C)=CC(=O)O` [Tretinoin (Aberela)], for which the cell viability in assay [3] was found to be 143; in assay [1], 149; in [4], 146 ± 12; in assay [2], 175; in [6], 58.5 ± 19.

In the case of `Nc1ncn(C2OC(CO)C(O)C2O)c(=O)n1` (configuration not stated) [5-Azacytidine] + CC(C)C[C@H](NC(=O)[C@H](CCc1ccccc1)NC(=O)CN1CCOCC1)C(=O)N[C@@H](Cc1ccccc1)C(=O)N[C@@H](CC(C)C)C(=O)[C@@]1(C)CO1 [Carfilzomib], the “cell viability of combination” value in assay [8] turned out to be 75.9; in assay [9], 68.2.

The molecule `Cc1oncc1C(=O)Nc1ccc(C(F)(F)F)cc1` [Leflunomide] had a cell viability in assay [1] of 194.

Consider `COc1cccc(-c2ccc(NC(=O)C3=C(C(=O)O)CCC3)c(F)c2)c1` [Vidofludimus], for which, in [1], the cell viability amounted to 99.5.

In assay [2], `Cc1nc(-c2ccc(OCC(C)C)c(C#N)c2)sc1C(=O)O` [Febuxostat] displayed a cell viability of 191.

Turning to `CC(NCc1ccc(OCc2cccc(F)c2)cc1)C(N)=O.CS(=O)(=O)O` (configuration not stated) [Safinamide Mesylate], the cell viability in [1] came to 161; in assay [4], 191 ± 36; in [5], 190 ± 11; in assay [6] it was 184 ± 45.

For the molecule `COc1cc2nccc(Oc3ccc(NC(=O)NC4CC4)c(Cl)c3)c2cc1C(N)=O` [Lenvatinib (E7080)] + CC(C)C[C@H](NC(=O)[C@H](CCc1ccccc1)NC(=O)CN1CCOCC1)C(=O)N[C@@H](Cc1ccccc1)C(=O)N[C@@H](CC(C)C)C(=O)[C@@]1(C)CO1 [Carfilzomib], the “cell viability of combination” value in assay [8] was 97.9; in [9] it was 38.2.

In the case of `CC1(C)CCC(c2ccc(Cl)cc2)=C(CN2CCN(c3ccc(C(=O)NS(=O)(=O)c4ccc(NC(CCN5CCOCC5)CSc5ccccc5)c(S(=O)(=O)C(F)(F)F)c4)cc3)CC2)C1` (configuration not stated) [ABT-263 (Navitoclax)] + CC(C)C[C@H](NC(=O)[C@H](CCc1ccccc1)NC(=O)CN1CCOCC1)C(=O)N[C@@H](Cc1ccccc1)C(=O)N[C@@H](CC(C)C)C(=O)[C@@]1(C)CO1 [Carfilzomib], the “cell viability of combination” value amounted to 47 in assay [8] and 31.8 in [9].

In the case of `COc1ccc2c(O[C@H]3CC4C(=O)N(C)CCCC/C=C\[C@H]5C[C@@]5(C(=O)NS(=O)(=O)C5CC5)NC(=O)[C@@H]4C3)cc(-c3nc(C(C)C)cs3)nc2c1C` (some centres not stated) [Simeprevir] + CC(C)C[C@H](NC(=O)[C@H](CCc1ccccc1)NC(=O)CN1CCOCC1)C(=O)N[C@@H](Cc1ccccc1)C(=O)N[C@@H](CC(C)C)C(=O)[C@@]1(C)CO1 [Carfilzomib], the “cell viability of combination” value in [8] was determined as 82.7; in assay [9], 62.5.

With `O=C(Nc1nc2cccc(-c3ccc(CN4CCS(=O)(=O)CC4)cc3)n2n1)C1CC1`, the cell viability stood at 186 ± 51 in [10] and 147 ± 9.8 in assay [7].

For `CCC(=C(c1ccccc1)c1ccc(OCCN(C)C)cc1)c1ccccc1.O=C(O)CC(O)(CC(=O)O)C(=O)O` [Tamoxifen Citrate] + CC(C)C[C@H](NC(=O)[C@H](CCc1ccccc1)NC(=O)CN1CCOCC1)C(=O)N[C@@H](Cc1ccccc1)C(=O)N[C@@H](CC(C)C)C(=O)[C@@]1(C)CO1 [Carfilzomib], the “cell viability of combination” value in assay [8] turned out to be 90.4; in [9], 71.2.

With `CCCCc1nc2cc(C=CC(=O)NO)ccc2n1CCN(CC)CC` [Pracinostat (SB939)], the cell viability in assay [10] was found to be 56.2 ± 49; in assay [1], 6.31; in [4] it was 88.1 ± 21; in [6], 64.9 ± 4.9.

Consider `CC(O)=C(C#N)C(=O)Nc1ccc(C(F)(F)F)cc1` [Teriflunomide], for which the values for the cell viability in assay [1], in assay [4] and in [2] were 162, 196 ± 48 and 200, respectively.

Consider `COc1ccc(C=CC(=O)Nc2ccccc2C(=O)O)cc1OC` [Tranilast], for which the cell viability in assay [1] worked out at 87.9; in [2], 108; in [5] it was 116 ± 8.9.

`CC(O)C(=O)O.CC(O)C(=O)O.CN1CCN(c2ccc3c(c2)NC(=C2C(=O)N=c4cccc(F)c4=C2N)N3)CC1` [Dovitinib Dilactic acid] + CC(C)C[C@H](NC(=O)[C@H](CCc1ccccc1)NC(=O)CN1CCOCC1)C(=O)N[C@@H](Cc1ccccc1)C(=O)N[C@@H](CC(C)C)C(=O)[C@@]1(C)CO1 [Carfilzomib]: the “cell viability of combination” value is 71.2 in [8] and 88.8 in assay [9].

`CCc1cnn2c(NCc3ccc[n+]([O-])c3)cc(N3CCCCC3CCO)nc12` (configuration not stated) + CC(C)C[C@H](NC(=O)[C@H](CCc1ccccc1)NC(=O)CN1CCOCC1)C(=O)N[C@@H](Cc1ccccc1)C(=O)N[C@@H](CC(C)C)C(=O)[C@@]1(C)CO1 [Carfilzomib]: the “cell viability of combination” value in assay [8] was determined as 33.6; in [9], 23.7.

The record behind these values is the supplement of paper PMC6992640.
